Source: PubChem
Only some compounds are listed: those with a hit (about 18% of all), similar ones and a draw of the others.
PLK1 PBD block: inhibitors of human PLK1 polo-box domain binding; 2.8% of 360,000 active; Potency, µM, usual class: inhibitors; Plk1 PBD binding of FITC phosphopeptide, fluorescence polarization; AID 720504; note: series mostly up to about 57 µM; nearly all actives have a fitted effect of over 65% in size
GCN5L2 inh: GCN5L2 (KAT2A) acetyltransferase inhibition; Q92830; GCN5L2 HAT assay, ThioGlo1 CoA-SH fluorescence; Potency, µM (highest dose often 58.9 µM), hits mostly inhibitors; 0.21% of 390,000 active
Target sequence (Q92830 whole entry, looked up): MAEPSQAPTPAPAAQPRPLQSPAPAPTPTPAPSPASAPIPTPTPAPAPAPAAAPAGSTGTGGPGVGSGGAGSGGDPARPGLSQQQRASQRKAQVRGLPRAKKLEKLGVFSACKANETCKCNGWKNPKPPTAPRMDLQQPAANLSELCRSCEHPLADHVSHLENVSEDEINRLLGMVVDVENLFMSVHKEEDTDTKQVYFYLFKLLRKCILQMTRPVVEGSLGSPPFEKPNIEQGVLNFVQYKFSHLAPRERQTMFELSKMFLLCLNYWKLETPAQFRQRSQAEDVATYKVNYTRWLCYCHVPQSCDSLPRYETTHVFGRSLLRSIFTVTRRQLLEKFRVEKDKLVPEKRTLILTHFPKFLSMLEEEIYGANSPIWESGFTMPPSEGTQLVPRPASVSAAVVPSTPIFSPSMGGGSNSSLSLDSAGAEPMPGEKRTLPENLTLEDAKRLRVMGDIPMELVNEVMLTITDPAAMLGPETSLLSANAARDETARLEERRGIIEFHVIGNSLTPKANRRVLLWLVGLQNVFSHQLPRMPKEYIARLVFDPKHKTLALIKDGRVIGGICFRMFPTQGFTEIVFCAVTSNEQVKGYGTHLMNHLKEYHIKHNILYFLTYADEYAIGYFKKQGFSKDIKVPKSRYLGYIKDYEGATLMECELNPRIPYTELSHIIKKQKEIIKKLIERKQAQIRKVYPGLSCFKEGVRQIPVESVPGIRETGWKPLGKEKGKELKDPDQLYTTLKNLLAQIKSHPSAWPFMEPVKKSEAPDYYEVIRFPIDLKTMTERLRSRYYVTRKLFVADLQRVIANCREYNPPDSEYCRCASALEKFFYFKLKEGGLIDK
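GCN5L2 (20 nM) in 50mM HEPES pH 7.5, 0.1mM EDTA, 0.01% Tween-20 preincubated 15 min with compounds at room temperature. Reaction started with H3(1-25) 75uM, acetyl-CoA 70uM, ThioGlo1 50uM; CoA-thiol fluorescence (Ex340/Em540) read at 0 and 20 min.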
TDP1 cell CPT: growth inhibition of DT40 Tdp1-/-;hTDP1 cells with camptothecin (screen for TDP1 inhibitors); Potency, µM (titrated, usually from 46.2 µM), hits mostly inhibitors; chicken DT40 Tdp1-/-;hTDP1 cells + 20 nM CPT, ATP luminescence, 48 h; 12% of 420,000 active; note: nearly all actives have a fitted effect of over 55% in size
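Chicken DT40 Tdp1-/- cells stably complemented with human TDP1 were seeded at 400 cells/well in medium containing 20 nM camptothecin, exposed to pin-transferred compounds, and grown at 37 °C for at least 48 hr. Viability was read as ATP luminescence.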
TDP1 cell noCPT: qHTS for Inhibitors of human tyrosyl-DNA phosphodiesterase 1 (TDP1): qHTS in cells in absence of CPT; DT40 Tdp1-/- hTDP1 cells, no CPT, ATP luminescence, 48 h; Potency, µM (highest dose often 46.2 µM), most hits filed as inhibitors; 15% of 420,000 active; note: nearly all actives have a fitted effect of over 55% in size
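Chicken DT40 Tdp1-/- cells stably complemented with human TDP1 were seeded at 400 cells/well with DMSO in place of 20 nM camptothecin. After compound pinning, cells grew at least 48 hr at 37 °C; viability read by CellTiter-Glo luminescence.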
TDP1 inh: blocks human tyrosyl-DNA phosphodiesterase 1; Q9NUW8; recombinant TDP1, AlphaScreen DNA substrate cleavage; Potency, µM (series often up to 130 µM), usual class: inhibitors; 0.28% of 350,000 active; note: nearly all actives have a fitted effect of over 40% in size
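Recombinant human Tdp1 (E. coli-expressed, 1 nM final) preincubated with compounds 15 min at room temperature, then 5'-biotin/3'-phosphotyrosine-FITC DNA substrate (15 nM final) added for 5 min. AlphaScreen beads (10 ug/ml final) added 10 min; cleavage lowers signal.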
VDR inh: inhibitors of human vitamin D receptor | P11473 | VDR-SRC2-3 peptide fluorescence polarization, 2 h | AID 504847 | Potency, µM, actives largely listed as inhibitors | 0.93% of 400,000 active
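Compounds are added to VDR with labelled SRC2-3 coactivator peptide and held 2 h at room temperature. Inhibition of the VDR–peptide interaction is then read as a change in fluorescence polarization.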
Large screens that a line does not name were inactive. Calls come from the whole dose curve; as a rule, active = well fitted curve in the direction sought with a large enough effect; inconclusive = small, poorly fitted or top-dose-only effect, or another doubt; inactive = no such curve, though single readings can be large; an effect the other way counts as inactive or inconclusive.

CCS(=O)(=O)NCCCc1ccccc1	TDP1 cell CPT 20.6µM, TDP1 cell noCPT inconclusive
O=C(NN1C(=O)/C(=C/C=C/c2ccco2)SC1=S)c1ccccc1O	PLK1 PBD block 6.7µM, GCN5L2 inh inconclusive (no result: TDP1 inh)
CCOC(=O)c1cnn(-c2ccc(C(=O)Nc3cc(OC)c(OC)c(OC)c3)cc2)c1N	TDP1 cell CPT inconclusive, TDP1 cell noCPT inconclusive (no result: PLK1 PBD block)
Clc1ccccc1CSc1nnc(C2CCNCC2)o1	TDP1 cell CPT inconclusive, TDP1 cell noCPT inconclusive (no result: PLK1 PBD block)
CCCCN(CC)S(=O)(=O)c1ccc(C(=O)Nc2nnc(-c3cccs3)o2)cc1	PLK1 PBD block inconclusive, TDP1 cell CPT 15µM, TDP1 cell noCPT 10µM
Cc1ccc(-c2nnc3c4ccccc4c(C)nn23)cc1NC(=O)c1ccccc1Cl	none (no result: PLK1 PBD block)
CC1CN(C(=O)/C=C/c2ccc([N+](=O)[O-])s2)CC(C)O1 (stereo unspecified)	TDP1 cell CPT inconclusive, TDP1 cell noCPT 15µM
Cc1ccc(-c2csc(NC(=O)c3cccc([N+](=O)[O-])c3)n2)cc1	none
Clc1cccc(CNCCNCc2cccc(Cl)c2)c1	TDP1 cell noCPT inconclusive
O=c1cc(-c2ccc(O)cc2)oc2cc(OC3OC(CO)C(O)C(O)C3O)c(C3OC(CO)C(O)C(O)C3O)c(O)c12 (stereo unspecified)	none (no result: PLK1 PBD block, TDP1 cell CPT, TDP1 cell noCPT)
NNC(=O)c1[nH]c2ccc(Br)cc2c1-c1ccccc1	TDP1 cell CPT inconclusive, TDP1 cell noCPT 23µM, VDR inh inconclusive
O=C(/C=C/c1cccc([N+](=O)[O-])c1)Nc1cc(C(=O)O)cc(C(=O)O)c1	PLK1 PBD block 11µM, TDP1 cell CPT inconclusive, TDP1 cell noCPT inconclusive, VDR inh 35µM
C=CC[C@@H](CC(=O)N[C@H](CO)Cc1ccccc1)C(=O)N[C@@H](COC(=O)[C@@H](CC=C)CC(=O)OC(C)(C)C)Cc1ccccc1	TDP1 cell CPT 16µM, TDP1 cell noCPT inconclusive
Cc1ccc(-n2ncc3c(NCC(C)C)ncnc32)c(C)c1	TDP1 cell CPT 23µM, TDP1 cell noCPT inconclusive (no result: PLK1 PBD block)
COc1cc(C(=O)c2ccc3c(c2)OCO3)cc(OC)c1OC	TDP1 cell CPT 2.59µM, TDP1 cell noCPT 5.17µM (no result: GCN5L2 inh, TDP1 inh)
COc1ccc(C(c2nnnn2Cc2ccccc2)N2CCN(c3nc4ccccc4s3)CC2)cc1OC (stereo unspecified)	TDP1 cell CPT inconclusive, TDP1 cell noCPT 18.4µM
Clc1cccc(-c2csc(-c3nc(-c4ccc(Br)s4)cs3)n2)c1	none (no result: PLK1 PBD block)
COc1cccc(Cn2c(=O)c(CCc3ccccc3)nc3cnc(N4CCN(C)CC4)nc32)c1	TDP1 cell CPT inconclusive, TDP1 cell noCPT inconclusive, VDR inh inconclusive (no result: PLK1 PBD block, TDP1 inh)
O=C(OCc1ccccc1)N1CCC2CC1c1cc(N3CCCCC3)ccc12 (stereo unspecified)	TDP1 cell CPT inconclusive, TDP1 cell noCPT inconclusive (no result: GCN5L2 inh, TDP1 inh)
O=C1Nc2ccccc2C(=O)N2CCC[C@@H]12	none (no result: PLK1 PBD block, GCN5L2 inh)
COc1ccc(C2N3CC4(C)CN2CC(c2ccccc2)(C3)C4=O)cc1 (stereo unspecified)	TDP1 cell CPT inconclusive, TDP1 cell noCPT inconclusive (no result: PLK1 PBD block)
C=CC[C@@H](CC(=O)N[C@H](CO)Cc1ccccc1)C(=O)N[C@@H](COC(=O)[C@@H](CC=C)CC(=O)OC(C)(C)C)Cc1c[nH]c2ccccc12	TDP1 cell CPT 16µM, TDP1 cell noCPT inconclusive
CCC(=O)N1CCC(C)(C(=O)Nc2ccc(OC)c(OC)c2)C1 (stereo unspecified)	none (no result: GCN5L2 inh, TDP1 inh, VDR inh)
CC(C)Oc1ccc(CNS(=O)(=O)c2csc(C(N)=O)c2)cc1	TDP1 cell CPT 16.4µM, TDP1 cell noCPT 20.6µM
COCc1ccc(C(=O)NC2CCCc3c2cnn3-c2ccc(C)c(C)c2)o1 (stereo unspecified)	TDP1 cell CPT 18µM, TDP1 cell noCPT inconclusive
C=CCOC(=O)NC(c1ccc(F)c(F)c1)C(C(=O)CCl)C(=O)OC (stereo unspecified)	VDR inh 44.7µM (no result: PLK1 PBD block, GCN5L2 inh, TDP1 cell CPT, TDP1 cell noCPT)
CC1C(=O)NN=C1C(=O)N/N=C\C(Br)=C\c1ccccc1 (stereo unspecified)	TDP1 cell CPT 6.5µM, TDP1 cell noCPT 15µM
C[C@@H]1[C@H](c2ccccc2)Oc2ccc(Cl)cc2S(=O)(=O)N1CC1CCCN1C(=O)OC(C)(C)C (stereo partly specified)	PLK1 PBD block 24µM, TDP1 cell CPT inconclusive, TDP1 cell noCPT inconclusive, VDR inh inconclusive (no result: GCN5L2 inh, TDP1 inh)
